From PubChem BioAssay (NCI)
The panel holds about 83,000 compounds, 20% with a hit somewhere; the sample as a whole holds those more often.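 Single-dose data. Exposure time 48 hours. Values below 10 considered active.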 Unmarked numbers belong to inactive results. Calls of active or inactive are those of the source.

The compounds below were run on HL-60(TB) leukemia (assay: NCI-60 one-dose screen, 48 h (100 = growth as untreated, 0 = no growth, -100 = all killed)). Conditions: 10 µM unless noted.

SMILES	growth
O=C(Nc1cccc(-n2cc(-c3ccncc3)c(-c3ccc(O)c(Cl)c3)n2)c1)c1ccc(Cl)c(Cl)c1	33.9%
CCCCC1COc2cccc3c2N1C=C/C3=C\C(=O)n1ccc2ccccc21 (stereo unspecified)	58%
O=P(O)(O)OCC1OC(n2cnc3c(NCc4ccco4)ncnc32)C(O)C1O (stereo unspecified)	-6.93% (active)
Cc1ccc2[nH]c(=S)n(-c3ccc(S(=O)(=O)Nc4ccc(Cl)nn4)cc3)c(=O)c2c1	100%
O=C(Nc1c(Cl)cc(Cl)cc1Cl)ON=C1CCCCC1	101%
O=C(Nc1ccc(-c2nc3ccc(NC(=O)c4ccc(Cl)cc4)cc3[nH]2)cc1)c1ccc(Cl)cc1	-45.9% (active)
COC(=O)C1=C(C)C(=O)CC1	86.7%
O=C(O)CN1C(=O)c2cccc3cccc(c23)C1=O	118%
COc1ccc(-c2nc(-c3nc4ccc(C)cc4[nH]3)c3ccccn23)cc1	30.5%
CC1(C)OC(=O)C(c2ccsc2)C(=O)O1	112%
COc1nc2ccccc2cc1/C=C1/C=C(c2ccccc2)NC1=O	-8.46% (active)
O=Cc1[nH]c(Sc2ccccc2)c2ccccc12	12.1%
CN(C)CCN(C)CC(C)(C)C(=O)/C=C/c1ccc(Cl)c(Cl)c1	-41.9% [100 µM] (active)
COc1cc2c(Nc3ccc(S(N)(=O)=O)cc3)ncnc2c(OC)c1OC	91.5%
CC[n+]1ccc2c(c1)C(=O)c1nccc3c1c-2nc1ccccc13	-31.8% (active)
CC(C)(C)C(=O)OCOP(=O)(OCOC(=O)C(C)(C)C)C1CCCN(OC(=O)c2ccccc2)C1=O (stereo unspecified)	35.1%
